This passage reports residual activity results from ChEMBL document CHEMBL2218924, “A broad activity screen in support of a chemogenomic map for kinase signalling research and drug discovery” (Biochem J, 2013).

The target of experiment [1] is T1, Serine/threonine-protein kinase TBK1 (Homo sapiens) (UniProt Q9UHD2).
T1 sequence (whole entry): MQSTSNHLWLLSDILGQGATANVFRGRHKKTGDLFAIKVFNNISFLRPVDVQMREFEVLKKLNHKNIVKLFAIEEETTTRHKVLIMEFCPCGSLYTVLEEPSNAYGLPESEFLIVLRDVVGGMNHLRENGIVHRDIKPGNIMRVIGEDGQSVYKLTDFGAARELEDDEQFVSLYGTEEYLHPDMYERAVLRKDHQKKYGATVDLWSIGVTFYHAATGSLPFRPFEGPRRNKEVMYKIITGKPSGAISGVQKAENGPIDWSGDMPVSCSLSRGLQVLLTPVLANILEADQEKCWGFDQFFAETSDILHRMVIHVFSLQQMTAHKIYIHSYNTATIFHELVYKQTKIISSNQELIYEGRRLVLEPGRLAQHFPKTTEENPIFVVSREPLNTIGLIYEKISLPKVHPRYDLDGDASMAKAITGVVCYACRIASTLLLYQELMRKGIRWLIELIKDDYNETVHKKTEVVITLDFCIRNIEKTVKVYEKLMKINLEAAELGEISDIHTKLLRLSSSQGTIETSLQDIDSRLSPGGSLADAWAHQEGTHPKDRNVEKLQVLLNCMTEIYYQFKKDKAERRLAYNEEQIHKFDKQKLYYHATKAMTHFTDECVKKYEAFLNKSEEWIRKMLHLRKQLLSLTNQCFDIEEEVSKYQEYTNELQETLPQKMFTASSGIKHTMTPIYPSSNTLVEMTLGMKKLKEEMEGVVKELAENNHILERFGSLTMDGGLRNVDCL
Particulars: at 10 µM.

The target of experiment [2] is T2, TGF-beta receptor type-1 (Homo sapiens) (UniProt P36897).
T2 sequence (whole entry): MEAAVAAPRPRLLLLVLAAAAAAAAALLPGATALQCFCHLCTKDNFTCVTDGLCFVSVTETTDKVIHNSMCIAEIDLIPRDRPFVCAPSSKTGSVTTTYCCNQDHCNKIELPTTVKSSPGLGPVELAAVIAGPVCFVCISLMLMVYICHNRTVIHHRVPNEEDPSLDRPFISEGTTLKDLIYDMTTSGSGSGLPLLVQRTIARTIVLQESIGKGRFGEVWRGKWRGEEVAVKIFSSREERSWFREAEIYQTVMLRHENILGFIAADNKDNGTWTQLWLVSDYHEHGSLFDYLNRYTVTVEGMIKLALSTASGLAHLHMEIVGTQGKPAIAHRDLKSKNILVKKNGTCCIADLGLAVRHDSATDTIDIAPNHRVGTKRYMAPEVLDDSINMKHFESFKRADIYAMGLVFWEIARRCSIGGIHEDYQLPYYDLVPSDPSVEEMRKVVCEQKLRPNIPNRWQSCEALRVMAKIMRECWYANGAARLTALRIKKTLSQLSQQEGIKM
Particulars: at 1 µM.

The target of experiment [3] is T2, TGF-beta receptor type-1 (Homo sapiens). Particulars: at 10 µM.
In experiment [4] the target is Insulin-like growth factor 1 receptor (Homo sapiens) (UniProt P08069). Particulars: at 1 µM.
Chain of Insulin-like growth factor 1 receptor (Homo sapiens) (P08069 31-736 limits assumed): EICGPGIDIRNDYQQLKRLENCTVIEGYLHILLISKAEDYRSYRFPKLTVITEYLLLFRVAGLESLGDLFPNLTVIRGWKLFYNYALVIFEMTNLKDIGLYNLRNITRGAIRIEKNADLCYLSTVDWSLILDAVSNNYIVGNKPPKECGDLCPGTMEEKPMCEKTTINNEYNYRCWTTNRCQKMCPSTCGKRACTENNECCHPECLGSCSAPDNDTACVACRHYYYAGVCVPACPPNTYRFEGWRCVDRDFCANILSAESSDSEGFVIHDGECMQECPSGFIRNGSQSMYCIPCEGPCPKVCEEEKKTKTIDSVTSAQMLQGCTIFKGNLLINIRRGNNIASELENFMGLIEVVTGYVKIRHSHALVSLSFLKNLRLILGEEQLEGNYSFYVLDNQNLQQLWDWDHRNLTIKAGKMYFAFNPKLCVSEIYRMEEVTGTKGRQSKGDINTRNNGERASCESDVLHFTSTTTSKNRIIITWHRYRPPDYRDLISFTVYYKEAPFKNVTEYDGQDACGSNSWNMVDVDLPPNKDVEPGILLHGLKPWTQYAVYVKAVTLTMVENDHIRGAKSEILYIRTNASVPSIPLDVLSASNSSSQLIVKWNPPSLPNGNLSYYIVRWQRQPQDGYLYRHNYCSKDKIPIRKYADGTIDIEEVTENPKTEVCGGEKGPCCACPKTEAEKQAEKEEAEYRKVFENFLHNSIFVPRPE
Chain of Insulin-like growth factor 1 receptor (Homo sapiens) (P08069 741-1367 limits assumed): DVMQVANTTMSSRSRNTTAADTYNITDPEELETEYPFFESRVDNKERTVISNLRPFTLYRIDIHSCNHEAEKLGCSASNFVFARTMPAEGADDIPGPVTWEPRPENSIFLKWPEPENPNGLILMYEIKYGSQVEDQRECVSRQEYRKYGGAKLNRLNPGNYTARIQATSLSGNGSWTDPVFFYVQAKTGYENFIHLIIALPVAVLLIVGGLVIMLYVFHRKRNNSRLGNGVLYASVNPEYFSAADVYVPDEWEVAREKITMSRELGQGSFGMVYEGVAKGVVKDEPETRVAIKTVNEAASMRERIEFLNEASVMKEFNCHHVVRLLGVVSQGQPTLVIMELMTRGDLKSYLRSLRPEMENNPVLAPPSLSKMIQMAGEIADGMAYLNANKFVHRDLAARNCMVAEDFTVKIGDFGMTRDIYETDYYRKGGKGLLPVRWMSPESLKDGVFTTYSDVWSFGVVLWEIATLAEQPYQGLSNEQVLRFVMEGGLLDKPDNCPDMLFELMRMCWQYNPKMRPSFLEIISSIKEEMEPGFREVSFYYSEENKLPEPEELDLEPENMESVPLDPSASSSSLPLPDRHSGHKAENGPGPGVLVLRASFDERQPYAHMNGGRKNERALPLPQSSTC
For experiment [5] the target is unchanged. The following applies: at 10 µM.
The target in experiment [6] is T3, Inhibitor of nuclear factor kappa-B kinase subunit alpha (Homo sapiens) (UniProt O15111).
T3 sequence (whole entry): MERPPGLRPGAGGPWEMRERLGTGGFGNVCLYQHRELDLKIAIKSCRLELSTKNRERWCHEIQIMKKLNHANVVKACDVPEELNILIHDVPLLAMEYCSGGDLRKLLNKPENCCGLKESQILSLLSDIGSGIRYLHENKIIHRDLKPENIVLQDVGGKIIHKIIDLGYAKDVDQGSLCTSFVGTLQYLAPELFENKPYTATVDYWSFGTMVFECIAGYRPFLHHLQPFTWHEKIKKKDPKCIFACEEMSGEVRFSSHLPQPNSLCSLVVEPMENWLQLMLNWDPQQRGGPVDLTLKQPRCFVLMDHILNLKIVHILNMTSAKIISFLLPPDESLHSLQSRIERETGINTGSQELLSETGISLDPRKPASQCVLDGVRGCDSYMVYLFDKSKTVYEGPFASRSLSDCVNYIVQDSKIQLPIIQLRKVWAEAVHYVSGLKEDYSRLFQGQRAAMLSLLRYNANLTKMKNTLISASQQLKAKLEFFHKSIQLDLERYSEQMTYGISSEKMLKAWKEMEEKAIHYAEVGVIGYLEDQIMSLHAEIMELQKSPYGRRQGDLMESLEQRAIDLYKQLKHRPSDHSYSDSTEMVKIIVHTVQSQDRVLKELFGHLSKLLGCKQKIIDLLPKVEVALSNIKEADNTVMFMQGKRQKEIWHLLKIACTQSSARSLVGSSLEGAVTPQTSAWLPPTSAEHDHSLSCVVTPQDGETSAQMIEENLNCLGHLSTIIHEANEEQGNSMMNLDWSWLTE
Particulars: at 1 µM.

For experiment [7], the target named is T3, Inhibitor of nuclear factor kappa-B kinase subunit alpha (Homo sapiens). Particulars: at 10 µM.
Experiment [8] concerns the target T4, Inhibitor of nuclear factor kappa-B kinase subunit beta (Homo sapiens) (UniProt O14920).
T4 sequence (whole entry): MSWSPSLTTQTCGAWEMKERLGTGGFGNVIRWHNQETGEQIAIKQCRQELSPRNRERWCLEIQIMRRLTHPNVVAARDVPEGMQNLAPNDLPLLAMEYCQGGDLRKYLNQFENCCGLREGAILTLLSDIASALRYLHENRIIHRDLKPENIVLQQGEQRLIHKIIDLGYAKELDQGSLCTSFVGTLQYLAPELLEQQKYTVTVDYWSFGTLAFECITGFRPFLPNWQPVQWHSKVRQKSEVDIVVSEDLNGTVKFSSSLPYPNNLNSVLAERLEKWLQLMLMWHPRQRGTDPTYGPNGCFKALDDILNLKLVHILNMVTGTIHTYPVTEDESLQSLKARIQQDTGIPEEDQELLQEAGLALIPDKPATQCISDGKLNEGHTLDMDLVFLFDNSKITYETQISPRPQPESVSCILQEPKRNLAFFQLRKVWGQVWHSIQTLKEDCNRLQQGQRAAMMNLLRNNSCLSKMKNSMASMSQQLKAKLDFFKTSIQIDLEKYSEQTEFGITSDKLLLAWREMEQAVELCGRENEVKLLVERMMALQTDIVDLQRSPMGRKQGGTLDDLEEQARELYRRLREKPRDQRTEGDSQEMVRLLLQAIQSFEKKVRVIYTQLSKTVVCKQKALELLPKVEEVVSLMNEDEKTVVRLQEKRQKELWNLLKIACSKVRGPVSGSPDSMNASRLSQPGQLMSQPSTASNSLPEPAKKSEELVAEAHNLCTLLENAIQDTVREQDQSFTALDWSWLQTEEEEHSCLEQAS
Particulars: at 1 µM.

Experiment [9] has as its target T4, Inhibitor of nuclear factor kappa-B kinase subunit beta (Homo sapiens). The following applies: at 10 µM.
For experiment [10], the target named is Insulin receptor (Homo sapiens) (UniProt P06213). Particulars: at 1 µM.
Chain of Insulin receptor (Homo sapiens) (P06213 28-758 limits assumed): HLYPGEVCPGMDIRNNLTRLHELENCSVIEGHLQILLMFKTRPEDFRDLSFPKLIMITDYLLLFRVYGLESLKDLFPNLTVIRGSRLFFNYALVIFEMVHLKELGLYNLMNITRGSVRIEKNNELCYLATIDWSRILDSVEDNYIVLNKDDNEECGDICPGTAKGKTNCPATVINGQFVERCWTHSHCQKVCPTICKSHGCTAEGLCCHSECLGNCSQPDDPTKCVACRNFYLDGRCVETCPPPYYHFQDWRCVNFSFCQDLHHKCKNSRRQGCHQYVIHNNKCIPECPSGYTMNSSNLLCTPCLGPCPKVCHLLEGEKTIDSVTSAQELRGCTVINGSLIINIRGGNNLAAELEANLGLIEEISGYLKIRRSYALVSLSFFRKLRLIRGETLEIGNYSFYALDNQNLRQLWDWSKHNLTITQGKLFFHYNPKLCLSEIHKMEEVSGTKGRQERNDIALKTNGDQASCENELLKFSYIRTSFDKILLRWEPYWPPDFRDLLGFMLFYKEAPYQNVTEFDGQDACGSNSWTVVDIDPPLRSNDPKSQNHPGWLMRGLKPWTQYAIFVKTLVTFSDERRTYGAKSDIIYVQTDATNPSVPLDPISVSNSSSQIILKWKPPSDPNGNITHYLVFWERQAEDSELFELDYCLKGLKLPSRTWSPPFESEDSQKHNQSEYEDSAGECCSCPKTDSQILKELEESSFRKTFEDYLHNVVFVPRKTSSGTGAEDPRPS
Chain of Insulin receptor (Homo sapiens) (P06213 763-1382 limits assumed): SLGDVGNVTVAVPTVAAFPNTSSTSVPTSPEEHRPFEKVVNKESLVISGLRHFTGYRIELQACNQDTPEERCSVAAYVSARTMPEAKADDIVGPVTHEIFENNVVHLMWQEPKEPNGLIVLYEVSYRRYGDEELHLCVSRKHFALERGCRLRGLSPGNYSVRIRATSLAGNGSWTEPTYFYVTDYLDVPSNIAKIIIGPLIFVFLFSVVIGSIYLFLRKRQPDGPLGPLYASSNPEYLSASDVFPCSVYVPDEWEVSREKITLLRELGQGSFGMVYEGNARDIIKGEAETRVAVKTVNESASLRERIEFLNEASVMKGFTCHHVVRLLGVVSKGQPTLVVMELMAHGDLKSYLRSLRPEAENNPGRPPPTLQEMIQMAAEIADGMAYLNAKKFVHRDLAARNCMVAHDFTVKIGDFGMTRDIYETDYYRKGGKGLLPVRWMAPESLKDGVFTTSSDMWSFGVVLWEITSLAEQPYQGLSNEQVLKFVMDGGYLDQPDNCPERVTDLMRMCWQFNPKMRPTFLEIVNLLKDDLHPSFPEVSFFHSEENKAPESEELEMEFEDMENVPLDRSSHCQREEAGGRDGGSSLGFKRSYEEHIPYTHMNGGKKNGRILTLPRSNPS

A word on the residual activity: it is the signal under treatment as a percentage of the control signal. With `CC(C)c1nn(-c2c(Cl)cccc2Cl)c2nc(Cc3ccc(OCCO)cc3)[nH]c(=O)c12`, the residual activity in experiment [1] came to 63%; in [2], 94%; in [3], 86%; in [4], 105%; in experiment [5] it was 107%; in [6] it was 99%. Besides, the residual activity in experiment [7] amounted to 90%; in experiment [8] it was 109%; in experiment [9] it was 100%; in [10], 85%.
